# According to PubChem BioAssay (NCATS):
# Records with an inconclusive call do not appear. Values without a mark were called inactive. Calls of active or inactive are those of the source. Calls follow the shape of the dose curve; as a rule, active = well fitted inhibition curve with a large enough effect in the signal ratio, with a control signal flat (not every such curve was filed as active); inconclusive = small, poorly fitted or top-dose-only effect, or effect the other way, or a change in a side signal; inactive = no such curve, though single readings can be large or run the other way; the % refers to the signal ratio.
# Molecular target: Peroxisome proliferator-activated receptor delta (Homo sapiens) (UniProt Q03181)
# Sequence (Q03181 whole entry, looked up): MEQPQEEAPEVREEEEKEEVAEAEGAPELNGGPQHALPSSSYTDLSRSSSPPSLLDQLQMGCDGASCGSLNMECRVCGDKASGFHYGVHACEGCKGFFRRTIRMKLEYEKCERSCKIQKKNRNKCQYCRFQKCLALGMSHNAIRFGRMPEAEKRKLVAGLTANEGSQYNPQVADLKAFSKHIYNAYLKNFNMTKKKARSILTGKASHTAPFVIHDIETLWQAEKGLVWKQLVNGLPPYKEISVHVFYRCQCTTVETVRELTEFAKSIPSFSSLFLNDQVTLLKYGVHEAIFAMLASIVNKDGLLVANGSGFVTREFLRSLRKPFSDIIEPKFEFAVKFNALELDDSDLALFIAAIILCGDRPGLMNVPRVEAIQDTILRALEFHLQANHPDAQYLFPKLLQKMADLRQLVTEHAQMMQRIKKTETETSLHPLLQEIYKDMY
# Test: qHTS assay for small molecule antagonists of peroxisome proliferator-activated receptor delta signaling (AID 588535)
# Details: HEK293T PPARd-UAS-bla, beta-lactamase FRET ratio, 18 h; series mostly up to 76.7 µM; activity change, negative = inhibition: at the top concentration
# Text: NIH Chemical Genomics Center [NCGC] U.S. Environmental Protection Agency [EPA] National Institutes of Environmental Health Sciences [NIEHS] National Toxicology Program [NTP] NCGC Assay Overview The Peroxisome proliferator-activated receptors (PPARs) are lipid-activated transcription factors of the nuclear receptor superfamily with three distinct subtypes namely PPAR alpha, PPAR delta (also called PPAR beta) and PPAR gamma. All these subtypes heterodimerizes with Retinoid X receptor (RXR) and have different physiological functions. […] This role of PPAR delta implicates the potential use of its ligands in the treatment of metabolic disorders.
# NCGC Assay Protocol Summary Using a beta-lactamase reporter-gene under control Peroxisome Proliferator-Activated Receptor delta (PPAR-delta) response element, a cell-based assay [GeneBLAzer (PPAR-delta-UAS-bla assay developed by Invitrogen] was used to measure PPAR-delta ligands signaling. GeneBLAzer PPAR-delta-UAS-bla HEK293T cells were used with assay medium containing 2% charcoal/dextran FBS. The assay was performed in clear bottom black Greiner 1536-well plates. Library compounds were measured for their ability to inhibit the reporter gene activity. Compounds were screened in a titration series in 1536-well format. The fluorescence intensity (405 nm excitation, 460/530 nm emission) was measured using an EnVision plate reader. […] Concentration-response titration points for each compound were fitted to the Hill equation yielding concentrations of half-maximal inhibition (IC50) and maximal response (efficacy) values. qHTS protocol for PPAR-delta beta-lactamase assay in antagonist mode [Step] [Parameter] [Value] [Description] 1. Reagent; 5 uL; 4000 cells/well 2. Incubation; 37 C for 5 hrs 3. Compounds; 23 nL; 0.59 nM to 92 uM 4. […] Incubation; 37 C for 18 hrs 7. Detection reagent; 1 uL of CCF4-dye 8. Incubation; RT for 2 hrs 9. Detection; Fluorescence; Envision plate reader
Structure (SMILES),outcome,"activity change, negative = inhibition [%]"
CCCC(=O)OC(=O)CCC,inactive,
O=[N+]([O-])c1cc(N(CCO)CCO)ccc1NCCO,inactive,
CC(=O)OC1CC(C)OC(C)O1 (stereo not given),inactive,
CCCCC(CC)COCCCN (stereo not given),,-6.5
c1c[nH]cn1,,-5.32
Cc1cc(-c2ccc(N=Nc3cc(S(=O)(=O)O)c4ccccc4c3N)c(C)c2)ccc1N=Nc1cc(S(=O)(=O)O)c2ccccc2c1N,,-18.4
Cc1ccc(N)cc1[N+](=O)[O-],,-8.47
CCNC(=S)NCC,,14.5
CCCCCCc1ccc(-c2ccc(C#N)cc2)cc1,,-4.17
O=[N+]([O-])c1cccc(I)c1,,4.59
CC(C)COC(=O)COc1cc(Cl)c(Cl)cc1Cl,,-5.24
CCCCC(CC)COP(=O)(OCC(CC)CCCC)OCC(CC)CCCC (stereo not given),,15.4
c1ccc(CSCc2ccccc2)cc1,,3.77
Cc1ccc(O)c(N)c1,,-24
CC(CCC(=O)O)(c1ccc(O)cc1)c1ccc(O)cc1,inactive,
NC(=O)c1ccc([N+](=O)[O-])cc1,,-19.3
Oc1c(Cl)cc(Cl)c(Cl)c1Cl,,20.8
C/C=C/C=C/C=O,,-18.8
Nc1ccc(N)c(Cl)c1,,4.56
O=C1OC(=O)c2ccccc21,,-35.4

Structure (SMILES),outcome,"activity change, negative = inhibition [%]"
C1CCCNCC1,,-34.6
Cc1ccc(S(N)(=O)=O)cc1,inactive,
Cc1c(N)cccc1Cl,,-15.4
CC(=O)CC(=O)Nc1ccccc1,,-23.1
c1ccc(SCCSc2ccccc2)cc1,,-8.37
O=CC(=O)c1ccccc1,,-19.7
OCC(CO)(CBr)CBr,inactive,
N[C@@H](Cc1ccccc1)C(=O)O,,-6.45
Nc1ccccc1O,,2.32
c1ccc2c(c1)ccc1ccccc12,,-10.7
CN(C)c1ccc(Cc2ccc(N(C)C)cc2)cc1,inactive,
c1cc2c3c(c1)ccc1cccc(c13)C2,,-16.1
COc1ccc([N+](=O)[O-])cc1N,inactive,
C=Cc1cccc(C)c1,,-27.4
c1ccc2ncccc2c1,,-2.9
O=[N+]([O-])c1cc(Cl)c(Cl)c(Cl)c1Cl,,3.86
COc1ccc(C)cc1N,,-13.8
O=C(Cl)c1ccc([N+](=O)[O-])cc1,,-7.42
O=[N+]([O-])c1ccc(F)cc1F,,-14.7
c1ccc(Nc2cccc3ccccc23)cc1,inactive,
